Screening results: PubChem BioAssay, National Center for Advancing Translational Sciences (NCATS)
Cruzain noTriton = inhibitors of Trypanosoma cruzi cruzain without detergent. P25779. purified cruzain, Z-FR-AMC fluorescence, no detergent. Potency, µM, usual class: inhibitors. actives 2.3% (n = 200,000); further: nearly all actives have a fitted effect of over 40% in size
Target sequence (P25779 123-467 limits assumed): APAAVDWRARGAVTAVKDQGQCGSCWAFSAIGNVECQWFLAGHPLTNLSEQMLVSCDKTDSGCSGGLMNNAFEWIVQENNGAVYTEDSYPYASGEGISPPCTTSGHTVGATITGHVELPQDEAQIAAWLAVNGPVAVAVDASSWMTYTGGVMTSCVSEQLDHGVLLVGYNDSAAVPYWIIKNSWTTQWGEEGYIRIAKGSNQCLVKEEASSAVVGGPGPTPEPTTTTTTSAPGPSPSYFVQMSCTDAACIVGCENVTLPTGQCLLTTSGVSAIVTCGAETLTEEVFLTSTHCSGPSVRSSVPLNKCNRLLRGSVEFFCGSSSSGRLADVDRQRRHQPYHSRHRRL
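Purified cruzain at 1.5 nM, pre-incubated 15 min with compound at room temperature in 100 mM sodium acetate pH 5.5, 5 mM DTT, 0.00005% Triton X-100. Reaction started with 2 uM Z-FR-AMC; AMC fluorescence increase over 60 s gives rate.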
Cruzain Triton = blocks cruzain activity in presence of Triton detergent. actives 0.43% (n = 200,000). P25779. purified cruzain, Z-FR-AMC fluorescence, 0.01% Triton. Potency, µM, hits mostly inhibitors; further: nearly all actives have a fitted effect of over 40% in size
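Z-FR-AMC hydrolysis (2 uM substrate) by cruzain (1.5 nM) monitored kinetically at ex 360/em 450 nm after 15 min room-temperature compound exposure; 0.01% Triton X-100, pH 5.5, 5 mM DTT.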
Numbers stand for hits; n = inactive; u = inconclusive; ! = a repeat was not active. Hits are enriched below; roughly 2.4% of the tested compounds scored in any of these assays. The call rests on the fitted dose curve; in most records, active means well fitted curve in the direction sought with a large enough effect; inconclusive means small, poorly fitted or top-dose-only effect, or another doubt; inactive means no such curve, though single readings can be large; an effect the other way counts as inactive or inconclusive.

SMILES | Cruzain noTriton | Cruzain Triton
COc1ccc(C2CC(c3cccs3)=NN2C(=O)CSc2nc3c(cnn3-c3ccccc3)c(=O)[nH]2)cc1 (stereo not given) | 32µM | n
COc1ccc(OC)c(NC(=O)Cc2c(C)n(C(=O)c3ccc(Cl)cc3)c3ccc(OC)cc23)c1 | n | n
O=C1CSC2(C(=O)N(Cc3ccccc3F)c3ccccc32)N1c1ccc(F)cc1 (stereo not given) | n | n
COc1cc(/C=N/N=C(/N)c2nonc2N)cc(Br)c1OCc1ccccc1C | n | n
O=C1C2C3c4ccccc4C(c4ccccc43)C2C(=O)N1c1nc(-c2ccccc2)cs1 (stereo not given) | u | n
COc1ccc2c(c1)c1c(c(=O)n(Cc3ccccc3)c(=O)n1CC(=O)NCc1ccc(C)cc1)n2C | n | n
CCOc1ccc(-c2nnc(SCC(=O)Nc3cc(F)ccc3F)o2)cc1 | 10µM | n
COc1cccc(-n2c(SCc3ccc(F)cc3)nc3c([nH]c4ccccc43)c2=O)c1 | 10µM | n
COc1ccc(C(=O)On2c(-c3ccc(Br)cc3)nc3ccccc3c2=O)cc1 | u | n
Cc1ccc(-n2cc(-c3ccccc3)nc2S(=O)(=O)CC(=O)Nc2ccc(F)cc2)cc1 | n | n
CCOc1ccccc1Nc1nc(-c2sc(NC(=O)c3cccc(Cl)c3)nc2C)cs1 | 6.3µM | n
CCOc1ccc(Cl)cc1S(=O)(=O)N1CCN(c2ccc(F)cc2)CC1 | n | n
COc1ccccc1NC(=O)Nc1ccc(Br)cn1 | n | n
Oc1ccc(C2=NNC(=NCc3ccc4c(c3)OCO4)SC2)c(O)c1 | u | n
Cc1c(Cl)cccc1NC(=O)c1ccc2c(c1)CCN2S(=O)(=O)c1ccccc1 | n | n
CSc1cccc(NC(=O)c2ccc3c(c2)c(C)c(C)n3Cc2ccc(F)cc2)c1 | 15.8µM | n
CNC(=O)c1c(N)sc2c1CCCCC2 | n | n
CCC(=O)C1=C(c2ccc(F)cc2)N(C(=O)CC)n2cnnc2S1 | n | n
CCNc1ncc2nc(CCc3ccccc3)c(=O)n(CCC#N)c2n1 | n | u
O=C(CNc1cccc2ccccc12)N/N=C/C(Br)=C/c1ccccc1 | n | n
CCOc1ccc(NC(=O)/C(C#N)=C/c2ccc(N3CCCC3)c(C)c2)cc1 | 10µM | n
Cc1noc(/C=C/c2cccs2)c1S(=O)(=O)N1CCC(C(=O)Nc2ccc(F)c(Cl)c2)CC1 | u | n
O=C1C=CC2=C3c4cc(O)c(O)cc4C[C@@]3(O)COC2=C1 | n | n
O=c1c(-c2ccc(F)c(F)c2)nc2cncnc2n1Cc1ccccc1Cl | n | n
CCOC(=O)c1c(C)[nH]c(C(=O)COC(=O)CCC2CCCC2)c1C | 15.8µM | n
SMILES | Cruzain noTriton | Cruzain Triton
C#CCOC(=O)/C(=C/C=C/c1ccccc1)NC(=O)c1ccccc1 | 12.6µM | 7.08µM
CCCCc1ccc(/C=C2/C(=O)ON=C2c2ccccc2)s1 | n | n
C[C@]12C[C@@](C)(C=C1/C=C/c1ccccc1)C(=O)C[C@H]2c1ccccc1 | n | n
COc1ccc(C)cc1NC(=O)c1ccc2c(c1)CCN2S(=O)(=O)c1ccc(Cl)cc1 | n | n
c1ccc(-c2nccc(-c3ccc(-n4cnc5ccccc54)cc3)n2)cc1 | 15.8µM | n
O=C1N/C(=C/c2ccco2)C(=O)N1Cc1ccccc1F | n | n
COc1ccc2c(c1)Cc1cc(N=[N+]([O-])c3ccc4c(c3)Cc3cc(OC)ccc3-4)ccc1-2 | n | n
Cc1nc(NC(=O)c2ccccc2)sc1-c1csc(NCCc2ccccc2)n1 | u | n
COc1ccccc1NC(=S)NC(=O)c1ccc(-c2ccc(Cl)cc2)o1 | u | n
COc1ccc(Cl)cc1NC(=O)CSc1nc2c([nH]c3ccccc32)c(=O)n1-c1ccccc1 | n | n
CCOC(=O)CC(NC(=O)N1CCC(CN2CCC(C)CC2)CC1)c1ccccc1 (stereo not given) | n | n
Cc1nnc(N/N=C/c2cccc(OCc3ccc(Cl)c(Cl)c3)c2)n1N | u | 22.4µM
Cc1ccccc1CN1C(=O)C2(c3ccccc31)N(c1ccccc1)C(=O)CS2(=O)=O (stereo not given) | n | n
COC(=O)[C@@]1(Cc2ccc(OC)cc2)[C@H]2c3cc(C(=O)N(C)C)n(Cc4ccsc4Br)c3C[C@H]2CN1C(=O)c1ccccc1 | u | n
Cc1ccc(C)c(Cn2nnc(C(=O)NCc3ccc(Cl)cc3Cl)c2N)c1 | n | n
Cc1cc(C)nc(N/N=C/c2ccccc2)n1 | n | n
COc1ccc(Nc2sc(C(=O)c3ccccc3)c(N)c2C(=O)Nc2cc(C)ccc2C)c(OC)c1 | 10µM | n
O=C(COC(=O)/C=C/c1ccc(Cl)cc1)Nc1ccccc1-c1ccccc1 | n | n
Cc1ccc(Nc2nc(Nc3ccc(C)cc3)nc(SC3=NCCS3)n2)cc1 | 25µM | n
O=C(Nc1ccc(Cl)c(Cl)c1)Nc1ccc(N2CCCC2)c(S(=O)(=O)Nc2ccccc2Cl)c1 | u | n
Nc1c(-c2nc(-c3ccccc3)no2)nnn1CC(=O)Nc1cccc(F)c1 | 32µM | n
COc1cc(/C=N/Nc2cccc(C)c2)ccc1OC(=O)c1cccs1 | 15.8µM | n
O=C(CSc1nnc(-c2ccccc2)c(-c2ccccc2)n1)Nc1ncc(Cl)cc1Cl | 31.6µM | n
Cn1nc(C(=O)Nc2ccc(F)c(Cl)c2)c2c1-c1ccccc1S(=O)(=O)C2 | n | n
CCCCCn1c(=NC(C)=O)c(C#N)cc2c(=O)n3ccccc3nc21 | n | n
SMILES | Cruzain noTriton | Cruzain Triton
Cc1ccc(C2CC(=O)Oc3ccc(O)cc32)cc1 (stereo not given) | n | n
COC(=O)c1cccc(NC(=O)C2CCN(S(=O)(=O)Cc3ccccc3)CC2)c1C | n | n
N#Cc1nc(Cc2cccc3ccccc23)oc1N1CCN(c2ccccc2)CC1 | 7.9µM | n
COc1cc(OC)c2c(-c3cccc(-c4ccc(C(C)=O)cc4)c3)cc(=O)oc2c1 | u | n
COC(=O)CSc1nc(N)c2c3c(sc2n1)CCCC3 | n | n
O=C(CSc1nc2c(cnn2-c2ccc(F)cc2)c(=O)[nH]1)N1CCCCC1 | n | n
CCOC(=O)CC(=O)CSc1nc2sc(C)cc2c(=O)n1Cc1ccco1 | n | n
COc1ccccc1N=Nc1nc(-c2ccccc2)c(-c2ccccc2)[nH]1 | n | n
COc1ccc(Nc2cc(C(=O)NCc3ccccc3OC)c3ccccc3n2)cc1 | n | n
O=C(O)c1ccc2nc(-c3ccccc3)sc2c1 | n | n
CCCOc1ccc(C(=O)Nc2ccc3oc(-c4ccncc4)nc3c2)cc1 | n | n
COC(=O)/C=C1\SC(=NC(=O)c2cccc(Cl)c2)NC1=O | n | 14µM
Clc1ccc(CCNc2nc3ccccc3n3nnnc23)cc1 | 25µM | n
CC(=O)c1ccc(N2CCN(C(=O)c3cc4cc5cc(C)ccc5nc4s3)CC2)cc1 | n | n
